Measured values: PubChem BioAssay
Values without a mark were called inactive.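 How the source made its calls: active means inhibition at or above 50% relative to wild type and mutant plate controls; inactive means inhibition below 50%.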

Test: loss of swimming-algae plug formation – whole organism, Chlamydomonas reinhardtii, WT vs cilia-less mutant, absorbance, 96-well, primary screen (AID 463189);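 further: 0% = wild type cc124 cells in DMSO and 100% = ciliumless bld1 mutant cells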
Conditions: Chlamydomonas reinhardtii gravitaxis, OD600 absorbance, 2 days; at 10 µM; active compounds read high

Row | SMILES | inhibition
1 | CC(C)C[C@H]1C(=O)N2CCC[C@H]2[C@]2(O)O[C@](NC(=O)[C@@H]3C=C4c5cccc6[nH]c(Br)c(c56)C[C@H]4N(C)C3)(C(C)C)C(=O)N12 | 9.22%
2 | CN1CCc2cc(NC(=O)Nc3cccnc3)ccc21 | 8.14%
3 | S=C(S)N1CCCC1 | 21.2%
4 | CC(CCc1ccc(O)cc1)NCCc1ccc(O)c(O)c1 (configuration not stated) | -1.59%
5 | N#C/C(=C\c1ccc(O)c(O)c1)C(=O)c1ccc(O)c(O)c1 | 2.24%
6 | CC(C)(Oc1ccc(C2CC2(Cl)Cl)cc1)C(=O)O (configuration not stated) | 1.41%
7 | CN1C(C)(C)CCCC1(C)C | 7.18%
8 | Nn1nnc2ccccc21 | 1.8%
9 | CN(Cc1cnc2nc(N)nc(N)c2n1)c1ccc(C(=O)N[C@@H](CCC(=O)O)C(=O)O)cc1 | -2.7%
10 | O=C(O)CNC(=O)C(CS)Cc1ccccc1 (configuration not stated) | -0.967%
11 | NNc1nncc2ccccc12 | -2.73%
12 | CC(C)(Sc1ccc(CCN(CCCCC2CCCCC2)C(=O)NC2CCCCC2)cc1)C(=O)O | -0.647%
13 | C=CCc1ccccc1OCC(O)CN[C@]1(C)CCC[C@H](C(C)(C)NC(=O)CBr)C1 (some centres not stated) | 16.4%
14 | O=C1Cc2c([nH]c3ccc(Br)cc23)-c2ccccc2N1 | -1.32%
15 | CC12CC3CC(C)(C1)CC(N)(C3)C2 | 3.51%
16 | O=C(CCCN1CCC(O)(c2cccc(C(F)(F)F)c2)CC1)c1ccc(F)cc1 | 40.6%
17 | Cc1scc2c1N(C(=O)CN1CCN(C)CC1)c1ccccc1NC2=O | -1.6%
